# Most compounds without a hit are left out; they make up all but 3.5% or so of the library.
# mHTT CaM bind – inhibitors of human mutant huntingtin-calmodulin interaction; P42858; AlphaScreen His-mHTT/GST-CaM binding, luminescence; inhibition, % at 15 µM; hit rate 3.6% among 190,000; AID 1671202;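 note: 0% = both proteins with DMSO and 100% = one protein alone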
# Pf apPOL inh – Pf-apPOL DNA polymerase inhibition; Recombinant Pf-apPOL, molecular beacon fluorescence, 1.5 h; hit rate 0.25% among 210,000; inhibition, % at 10 µM
# Active calls of the source: *; x = no result shown. Cut-off read from the data, not from the text of the source: active = inhibition above about 50%; inactive = the rest.
SMILES,mHTT CaM bind,Pf apPOL inh
CCOc1ccccc1C(=O)NCCSc1c(C)[nH]c2ccccc12,71*,-6
Cc1nn(C2CCS(=O)(=O)C2)c(C)c1N1CCN(C(=O)c2cc3ccccc3[nH]2)CC1 (stereo unspecified),54*,-19
CN(Cc1ccsc1)C(=O)C(C)(C)C,-2,1
CCc1noc(-c2cccn2Cc2ccccc2Cl)n1,-64,2
Nc1ncnc(NCCCc2ccccc2)c1[N+](=O)[O-],-3,0
O=C(CC1Nc2cccc3cccc(c23)NC1=O)Nc1cccc(C(F)(F)F)c1 (stereo unspecified),51*,1
CC(C)Oc1ccc(C(=O)Nc2c3c(nn2C(C)(C)C)CSC3)cc1,28,83*
O=C(NCc1ccco1)O[C@H]1CCC12CCC(c1ccccc1)CC2 (stereo partly specified),0,-4
COc1cccc(-c2nc(C3CCN(S(=O)(=O)c4cccc(F)c4F)CC3)no2)c1,-9,-1
O=C(NCc1ccc(Cl)cc1)c1ccc(N2CC3CC(C2)c2cccc(=O)n2C3)c([N+](=O)[O-])c1 (stereo unspecified),59*,-8
COc1cccc2ccc(C=C3Oc4cc(O)ccc4C3=O)nc12,17,62*
N=C1N=NC(c2ccccc2)=CS/C1=C\c1ccc(F)cc1,59*,2
Cc1ccc(S(=O)(=O)Nc2ccccn2)cc1,-8,-8
CC(=O)Oc1ccc2c(c1)OC(=Cc1cccc(C)c1)C2=O,-2,4
Cc1ccc(C(=O)Nc2cc([N+](=O)[O-])ccc2C)c(Cl)c1,-1,-1
O=C(Nc1ccc(C(=O)N2CCOCC2)c(N2CCCCCC2)c1)C1CC1,-4,1
CC(=O)Nc1nonc1N1C(=N)S/C(=C\c2ccc(-c3ccccc3F)o2)C1=O,15,0
CC[C@@H]1CC=C[C@H]2[C@H]1C(=O)N(Cc1ccccc1)[C@H]2c1ccc(C(F)(F)F)cc1,71*,-4
CN(CCNC(=O)CC1CCN(C(=O)C2CCCCC2)CC1)Cc1ccccc1,-3,-6
COc1ccc(C2=NOC(C(=O)N3CCCC3)C2)cc1OC (stereo unspecified),-7,-1
Cn1c(=O)c(NCCCN2CCCc3ccccc32)nc2ccncc21,60*,12
O=C(c1ccco1)N1CCCC2(C1)Nc1ccccc1NC2=NC1CCCC1 (stereo unspecified),79*,-1
Cc1[nH]c2ccccc2c1SCCNC(=O)COc1ccc(Cl)cc1Cl,93*,-22
CCOc1ccc(CN2CCc3nc(N4CCCC4)ncc3C2)cc1OCC,0,3
CC1=NN(c2ccccc2)C(=O)/C1=C/c1ccc(-c2ccc([N+](=O)[O-])cc2)o1,1,0
SMILES,mHTT CaM bind,Pf apPOL inh
CCN(C)C(=O)c1ccccc1N1CCC(NC(=O)C(C)C)CC1,3,-58
O=C(CSc1nc2ccccc2[nH]1)NCc1cccc(Cl)c1,6,-4
CCn1ncc(CN(C)C(=O)c2cn3ccccc3n2)c1C,-1,-1
O=C(NCc1n[nH]c(=O)c2ccccc12)c1ccc2nc[nH]c2c1,-4,4
O=c1[nH]c(/C=C/c2cccnc2)nc2ccccc12,100*,-4
COc1cc(OC)cc(C2=NC3(CCCC3)N(C(=O)c3cc(OC)c(OC)c(OC)c3)C2=S)c1,52*,-5
O=C1NC2(CCN(Cc3cccc(F)c3)CC2)N=C1c1ccc(Cl)cc1,2,3
COc1ccc(CNc2ccc3c(c2)CCC3)cc1Br,77*,4
COc1cc(OC)c2c(-c3ccccc3)cc(=O)oc2c1C(CC(=O)N1CCCC1)c1ccc2c(c1)OCO2 (stereo unspecified),69*,1
Cc1onc(-c2ccccc2)c1C(=O)Nc1c(C(C)(C)C)nn(C)c1C(C)(C)C,x,-9
CCc1ccc(CN2CCN(C(=O)c3cccs3)CC2)cc1,-1,6
CC1CCCC(NCCN2CCOCC2)C1 (stereo unspecified),-4,-2
CN(C)S(=O)(=O)c1ccc(C(=O)N2CCC(c3nnc(-c4ccco4)s3)CC2)cc1,-6,9
CCN(CC)C(=O)c1cc2c(s1)CCC(C(=O)NC1CCCCC1)C2 (stereo unspecified),-1,-2
O=C(CSc1cn(Cc2ccccc2Cl)c2ccccc12)N1CCOCC1,36,-6
COc1ccc(Br)cc1C(=O)Nc1cccc(-c2nc3ncccc3o2)c1,-2,1
CCOc1ccc(C(=O)N2CCN=C2N2CCC(C)CC2)cc1,4,-6
Cc1cc(S(=O)(=O)NCC(C)(O)c2cccs2)c(Cl)cc1Cl (stereo unspecified),-10,-2
COc1ccc(C2CC(c3ccc(I)cc3)Nc3ncnn32)c(OC)c1 (stereo unspecified),44,4
CC(C)(C)c1ccc(C(=O)N2CCC(=O)N([C@H](COCc3ccc(Cl)cc3)Cc3ccccc3)CC2)cc1,48,-1
COc1ccccc1N(C)c1cc2c(c3c1ccn3C)C1CCC2O1 (stereo unspecified),67*,-2
CCOC(=O)c1ccccc1NC(=O)N1CCC2(CC1)Nc1ccccc1-n1cccc12,60*,4
COc1ccc(C2CN(C(=O)c3ccc(C)cc3)CC2C(=O)N2CCCCC2)cc1 (stereo unspecified),24,1
COc1cc(Br)c(CNCc2ccc3c(c2)OCO3)cc1OC,-3,-2
CSc1ccc(N2CC(c3nnc(NC(=O)c4cccc(Cl)c4)o3)CC2=O)cc1 (stereo unspecified),53*,-1
SMILES,mHTT CaM bind,Pf apPOL inh
O=C1OC2CC3CC2C1C3C(=O)N1CCN(c2ccc(F)cc2)CC1 (stereo unspecified),-3,-4
O=C(O)CCNCc1ccccc1,-2,-2
COc1ccc(NC(=O)c2cc3cccc(OC)c3oc2=O)c(OC)c1,2,100*
CNc1ccc([N+](=O)[O-])cc1-n1cc2c(c1-c1ccccc1)c(=O)n(C)c(=O)n2C,15,65*
COc1cc(/C=C/c2ccc3cccc(O)c3n2)cc([N+](=O)[O-])c1O,93*,-5
COc1ccc(Nc2nc(-c3cccc(NC(C)=O)c3)cs2)cc1,44,3
Nc1ccc(S(N)(=O)=O)cc1,-4,x
O=C(c1ccc(F)cc1Cl)N1CCc2nc(-c3ccc(Cl)cc3)ncc2C1,-12,-6
CC(=O)Nc1ccc(Nc2nc(-c3ccc(Cl)cc3)cs2)cc1,76*,-3
CC(C)C(=O)NCCc1csc(C2CCCN(C(=O)Cc3ccc(F)cc3)C2)n1 (stereo unspecified),16,4
CN(C)c1ccc2nc3ccc(=O)cc-3sc2c1,59*,x
CC(C)c1ccccc1OCc1nc(C(=O)N2CCCC2)cs1,-3,-6
CCn1cc(CN2CCC(C(=O)NCc3ccc(OC)cc3)CC2)c2cc(OC)ccc21,20,1
CSc1ccc(Cc2nnc(NC(=O)c3cc(C)oc3C)o2)cc1,48,-4
CC(=O)N1c2c(cc(Br)cc2S(=O)(=O)Nc2cccc(C(F)(F)F)c2)CC1C (stereo unspecified),4,-2
CCN1CCN(CCN2C(=O)CCC2(C)C(=O)NCCC(C)C)CC1 (stereo unspecified),-6,0
c1ccc(-n2nnnc2SCCN2CCOCC2)cc1,-5,-4
O=C(c1ccccc1)N1CCCC2(CC(c3cccc(Cl)c3)=CO2)C1 (stereo unspecified),96*,-5
CCOc1ccccc1CN1CCC(C(=O)N2CCN(c3ccccc3F)CC2)CC1,-2,5
O=C(Nc1cccc(F)c1)c1cc(S(=O)(=O)N2CCc3ccccc3C2)ccc1F,-5,-5
O=c1ccc(-n2cccn2)nn1CCNS(=O)(=O)c1ccc(Cl)s1,-6,-10
OC1(c2cn3ccccc3n2)CCCCC1,-4,x
CCOc1ccc(C(=O)Nc2ccc3c(c2)C(=O)N(C)C3=O)cc1Br,4,-9
O=C(NCCSCc1c(F)cccc1Cl)Nc1ccc(OC(F)(F)F)cc1,x,-1
COc1ccc(Cl)cc1NC(=O)C1CCN(c2nccc3sccc23)CC1,100*,-3
COc1ccc(N=C2NC(=O)S/C2=C\c2ccc(N(C)C)cc2)cc1,17,-49

# High-throughput results (PubChem BioAssay)
